According to PubChem BioAssay (NCATS):
Records with an inconclusive call do not appear. Entries that show only a call come without a potency. Activity calls are given as the source filed them. Calls come from the whole dose curve; as a rule, active = well fitted curve in the direction sought with a large enough effect; inconclusive = small, poorly fitted or top-dose-only effect, or another doubt; inactive = no such curve, though single readings can be large; an effect the other way counts as inactive or inconclusive.

Molecular target: Calcium and integrin-binding protein 1 (Homo sapiens) (UniProt Q99828)
Sequence (Q99828 whole entry, looked up): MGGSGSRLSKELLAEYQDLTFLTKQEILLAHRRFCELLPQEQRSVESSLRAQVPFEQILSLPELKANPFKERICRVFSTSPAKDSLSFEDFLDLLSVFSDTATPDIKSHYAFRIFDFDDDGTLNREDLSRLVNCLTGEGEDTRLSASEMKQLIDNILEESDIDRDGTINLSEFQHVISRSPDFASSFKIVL
Experiment: Validation qHTS for Identification of Calcium Integrin Binding protein 1 (CIB1) Competitor (AID 1508618)
Details: CIB1-GST / FITC-alphaIIb peptide fluorescence polarization; series mostly up to 114 µM
Summary of the method: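 In this qHTS validation, the LOPAC set (up to 114 uM) was tested for blocking CIB1 binding to a fluorescein-tagged alphaIIb peptide, with FP detection at 480/540 nm.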

Structure (SMILES)	Potency
O=C1NC(=O)c2cc(Nc3ccccc3)c(Nc3ccccc3)cc21	inactive
COc1ccccc1N1CCN(CCN(C(=O)c2ccc(F)cc2)c2ccccn2)CC1	inactive
CCCC(=O)NCCc1c2n(c3ccc(OC)cc13)CCCc1ccccc1-2	inactive
C=CCNc1ncnc2ccc(Br)cc12	inactive
CC(=O)C(C)=O	inactive
Brc1c(Br)c(Br)c2[nH]cnc2c1Br	inactive
CN1Cc2sccc2C(c2ccc(O)c(O)c2)C1 (stereo not given)	inactive
COc1cc2c(CCNC(C)=O)c[nH]c2cc1O	inactive
N[C@@H](Cc1c[nH]c2ccccc12)C(=O)O	inactive
C[C@H](NC(=O)/C(C#N)=C/c1ccc(O)c(O)c1)c1ccccc1	inactive
Fc1ccc(CN(C2=NCCN2)c2c(Cl)cccc2Cl)cc1	inactive
NC(Cc1cccc(-c2ccccc2CP(=O)(O)O)c1)C(=O)O (stereo not given)	inactive

Test system: not listed separately
Experiment: Primary qHTS for small molecule stabilizers of the endoplasmic reticulum resident proteome: Secreted ER Calcium Modulated Protein (SERCaMP) assay (AID 1508630)
Details: SH-SY5Y GLuc-SERCaMP (Gaussia luciferase released on ER calcium loss) secretion, thapsigargin, luminescence; series mostly up to 38.4 µM
Summary of the method: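 The SH-SY5Y reporter protocol was run at 3 concentrations up to 38.3 uM (primary) or 11 concentrations (follow-up): 16 h compound, 100 nM thapsigargin for 4 h, then extracellular luciferase luminescence.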

Structure (SMILES)	Potency
COc1ccc2c(c1)c(CC(=O)O)c(C)n2Cc1ccc(Cl)cc1	inactive
N#CC(=C(\N)Sc1ccccc1N)/C(C#N)=C(/N)Sc1ccccc1N	inactive
NC1(C(=O)O)CCc2cc(C(=O)O)ccc21 (stereo not given)	inactive
N[C@@H](CCC(=O)N[C@H](CSN=O)C(=O)NCC(=O)O)C(=O)O	inactive
CN1CCC2(CCN3CCc4c(oc5ccccc45)C3C2)N(C)C1=O (stereo not given)	inactive
O=C(O)c1ccccc1Nc1cccc(OCc2ccc3ccccc3n2)c1	inactive
Cc1nc(N=Nc2cc(S(=O)(=O)O)c3cc([N+](=O)[O-])cc(S(=O)(=O)O)c3c2)c(COP(=O)(O)O)c(C=O)c1O	inactive
O=[N+]([O-])c1cccc2c(Br)[nH]nc12	inactive
CCCCCCCCCCC/C=C\C(C)(C)/C=C\CCCC(=O)O	inactive
CCC1(O)CC2CN(CCc3c([nH]c4ccccc34)[C@@](C(=O)OC)(c3cc4c(cc3OC)N(C)C3[C@]45CCN4CC=C[C@@](CC)([C@@H](OC(C)=O)[C@]3(O)C(=O)OC)[C@H]45)C2)C1 (stereo not given in full)	inactive
CC(=O)N[C@@H](Cc1c[nH]c2ccccc12)C(=O)OCc1cc(C(F)(F)F)cc(C(F)(F)F)c1	inactive
C[C@H](O)C(=O)C1=Nc2c(nc(N)[nH]c2=O)NC1	inactive
Cc1cc(Cn2cnc3c2C[C@@H](C(=O)O)N(C(=O)C(c2ccccc2)c2ccccc2)C3)ccc1N	inactive
O=c1onc2cnc3ccccc3n12	inactive
N#Cc1cc2nc(O)c(O)nc2cc1[N+](=O)[O-]	inactive
CCCCCCC/C=C\CCCCCCCCC(=O)O	inactive
O=c1[nH]c(=O)c2nc3ccccc3nc2[nH]1	inactive
C=C1C(=O)O[C@@H]2[C@H]3O[C@]3(C)CCC=C(C)CC[C@@H]12	inactive
NC(=O)c1cc[n+](CC2=C(C(=O)O)N3C(=O)[C@@H](NC(=O)[C@@H](c4ccccc4)S(=O)(=O)[O-])[C@H]3SC2)cc1	inactive
CO/N=C(\C(=O)N[C@@H]1C(=O)N2C(C(=O)O)=C(CSc3nc(=O)c(O)nn3C)CSC12)c1csc(N)n1 (stereo not given in full)	inactive
O=C(O)/C(=C/c1c(C(=O)O)[nH]c2cc(Cl)cc(Cl)c12)c1ccccc1	inactive
O=C(N[C@@H](Cc1ccccc1)C(=O)CCl)OCc1ccccc1	inactive
C/C(=C\c1ccc(C(=O)O)cc1)c1ccc2c(c1)C(C)(C)CCC2(C)C	inactive
NCC(O)c1ccc(O)c(O)c1 (stereo not given)	inactive
C=CCn1c(=O)c2c(nc(-c3ccc(S(=O)(=O)O)cc3)n2C)n(C)c1=O	inactive
C[C@@]1(C2CCCC2)Cc2cc(OCC(=O)O)c(Cl)c(Cl)c2C1=O	inactive

Molecular target: Papain (Carica papaya) (UniProt P00784)
Sequence (P00784 whole entry, looked up): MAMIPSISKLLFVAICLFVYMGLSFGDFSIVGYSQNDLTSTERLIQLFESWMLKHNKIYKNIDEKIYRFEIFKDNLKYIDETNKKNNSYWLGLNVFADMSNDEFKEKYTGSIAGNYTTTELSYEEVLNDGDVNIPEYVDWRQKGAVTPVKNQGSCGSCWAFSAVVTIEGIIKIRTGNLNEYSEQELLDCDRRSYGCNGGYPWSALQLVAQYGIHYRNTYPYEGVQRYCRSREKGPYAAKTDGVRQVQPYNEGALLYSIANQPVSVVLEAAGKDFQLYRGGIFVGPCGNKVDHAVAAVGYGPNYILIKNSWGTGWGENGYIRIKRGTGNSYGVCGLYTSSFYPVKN
Experiment: Primary qHTS assay for inhibitors of the protease papain (AID 1645873);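 note: papain turnover of Z-FR-AMC read as the AMC fluorescence gain over 10 min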; note: potency is the fitted concentration of half-maximal effect
Details: papain Z-FR-AMC cleavage, AMC fluorescence; series mostly up to 49.8 µM

Structure (SMILES)	Potency
O=C1NC(=O)c2cc(Nc3ccccc3)c(Nc3ccccc3)cc21	inactive
COc1ccc2c(c1)c(CC(=O)O)c(C)n2Cc1ccc(Cl)cc1	inactive
COc1ccccc1N1CCN(CCN(C(=O)c2ccc(F)cc2)c2ccccn2)CC1	inactive
C=CCNc1ncnc2ccc(Br)cc12	inactive
NC1(C(=O)O)CCc2cc(C(=O)O)ccc21 (stereo not given)	inactive
N[C@@H](CCC(=O)N[C@H](CSN=O)C(=O)NCC(=O)O)C(=O)O	inactive
CN1CCC2(CCN3CCc4c(oc5ccccc45)C3C2)N(C)C1=O (stereo not given)	inactive
O=C(O)c1ccccc1Nc1cccc(OCc2ccc3ccccc3n2)c1	inactive
CC(=O)C(C)=O	inactive
Brc1c(Br)c(Br)c2[nH]cnc2c1Br	inactive
CN1Cc2sccc2C(c2ccc(O)c(O)c2)C1 (stereo not given)	inactive
O=[N+]([O-])c1cccc2c(Br)[nH]nc12	inactive
CCCCCCCCCCC/C=C\C(C)(C)/C=C\CCCC(=O)O	inactive
CC(=O)N[C@@H](Cc1c[nH]c2ccccc12)C(=O)OCc1cc(C(F)(F)F)cc(C(F)(F)F)c1	inactive
C[C@H](O)C(=O)C1=Nc2c(nc(N)[nH]c2=O)NC1	28.2 µM (active)
Cc1cc(Cn2cnc3c2C[C@@H](C(=O)O)N(C(=O)C(c2ccccc2)c2ccccc2)C3)ccc1N	inactive
COc1cc2c(CCNC(C)=O)c[nH]c2cc1O	inactive
N[C@@H](Cc1c[nH]c2ccccc12)C(=O)O	inactive
C[C@H](NC(=O)/C(C#N)=C/c1ccc(O)c(O)c1)c1ccccc1	inactive
O=c1[nH]c(=O)c2nc3ccccc3nc2[nH]1	inactive
C=C1C(=O)O[C@@H]2[C@H]3O[C@]3(C)CCC=C(C)CC[C@@H]12	inactive
Fc1ccc(CN(C2=NCCN2)c2c(Cl)cccc2Cl)cc1	inactive
NC(=O)c1cc[n+](CC2=C(C(=O)O)N3C(=O)[C@@H](NC(=O)[C@@H](c4ccccc4)S(=O)(=O)[O-])[C@H]3SC2)cc1	inactive
O=C(N[C@@H](Cc1ccccc1)C(=O)CCl)OCc1ccccc1	15.8 µM (active)
C=CCn1c(=O)c2c(nc(-c3ccc(S(=O)(=O)O)cc3)n2C)n(C)c1=O	25.1 µM (active)
NC(Cc1cccc(-c2ccccc2CP(=O)(O)O)c1)C(=O)O (stereo not given)	inactive
C[C@@]1(C2CCCC2)Cc2cc(OCC(=O)O)c(Cl)c(Cl)c2C1=O	inactive
